# In PubChem BioAssay AID1159580 (chemical genetic matrix, 2015):
# The campaign covered roughly 5,500 compounds. About 2,000 (36%) were called active. Roughly 18% stayed inconclusive and do not appear here. The list shows a part of the results. A number with no mark means an inactive call. Rule as the data show it: active = normalized growth mostly below about 0.91 (no sharp cut-off); inconclusive = no clear call, values can overlap the other calls; inactive = mostly above about 0.92.
# Experiment: chemical genetic growth profiling, strain panel (AID 1159580);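 also: tested at 20 µM; growth read once vehicle control cultures reached saturation at 30 °C; 1 = growth at the plate median or of vehicle wells; lower values mean less growth of the strain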
# Details: growth OD
smiles,measurement,setting,value
CC/C(=C(/CC)c1ccc(O)cc1)c1ccc(O)cc1,normalized growth,"S. cerevisiae deletion strains, locus YKL009W, strain mrt4, active compounds read low",0.916
same,normalized growth,"S. cerevisiae deletion strains, locus YKL068W, active compounds read low",1.01
same,normalized growth,"S. cerevisiae deletion strains, locus YKL085W, strain MDH1 (second series), active compounds read low",0.973
same,normalized growth,"S. cerevisiae deletion strains, locus YKL085W, strain MDH1, active compounds read low",0.973
same,normalized growth,"S. cerevisiae deletion strains, locus YKL160W, strain elf1, active compounds read low",0.955
same,normalized growth,"S. cerevisiae deletion strains, locus YKL190W, strain CNB1, active compounds read low",1
same,normalized growth,"S. cerevisiae deletion strains, locus YKR001C, strain vps1, active compounds read low",0.987
same,normalized growth,"S. cerevisiae deletion strains, locus YKR026C, strain gcn3, active compounds read low",1.02
same,normalized growth,"S. cerevisiae deletion strains, locus YKR091W, strain srl3, active compounds read low",1.01
same,normalized growth,"S. cerevisiae deletion strains, locus YLL001W, strain dnm1, active compounds read low",1
same,normalized growth,"S. cerevisiae deletion strains, locus YLL026W, active compounds read low",1
same,normalized growth,"S. cerevisiae deletion strains, locus YLL041C, strain sdh2, active compounds read low",1.02
same,normalized growth,"S. cerevisiae deletion strains, locus YLR027C, strain aat2, active compounds read low",1.01
same,normalized growth,"S. cerevisiae deletion strains, locus YLR039C, strain RIC1, active compounds read low",0.481 (active)
same,normalized growth,"S. cerevisiae deletion strains, locus YLR058C, strain SHM2, active compounds read low",0.943
same,normalized growth,"S. cerevisiae deletion strains, locus YLR102C, strain apc9, active compounds read low",1.01
same,normalized growth,"S. cerevisiae deletion strains, locus YLR113W, strain HOG1, active compounds read low",0.963
same,normalized growth,"S. cerevisiae deletion strains, locus YLR221C, strain rsa3, active compounds read low",0.956
same,normalized growth,"S. cerevisiae deletion strains, locus YLR258W, strain gsy2, active compounds read low",0.963
same,normalized growth,"S. cerevisiae deletion strains, locus YLR262C, strain YPT6 (second series), active compounds read low",0.485 (active)
same,normalized growth,"S. cerevisiae deletion strains, locus YLR262C, strain YPT6, active compounds read low",0.439 (active)
same,normalized growth,"S. cerevisiae deletion strains, locus YLR268W, strain sec22, active compounds read low",0.945
same,normalized growth,"S. cerevisiae deletion strains, locus YLR320W, strain mms22, active compounds read low",0.84 (active)
same,normalized growth,"S. cerevisiae deletion strains, locus YLR330W, strain CHS5, active compounds read low",0.981
same,normalized growth,"S. cerevisiae deletion strains, locus YLR342W, strain FKS1 (second series), active compounds read low",0.89
same,normalized growth,"S. cerevisiae deletion strains, locus YLR342W, strain FKS1, active compounds read low",1.01
same,normalized growth,"S. cerevisiae deletion strains, locus YLR357W, strain rsc2, active compounds read low",1.14
same,normalized growth,"S. cerevisiae deletion strains, locus YLR370C, strain arc18, active compounds read low",1.01
same,normalized growth,"S. cerevisiae deletion strains, locus YLR371W, strain rom2, active compounds read low",1.02
same,normalized growth,"S. cerevisiae deletion strains, locus YLR384C, strain iki3, active compounds read low",1.02
same,normalized growth,"S. cerevisiae deletion strains, locus YLR418C, strain cdc73, active compounds read low",0.956
same,normalized growth,"S. cerevisiae deletion strains, locus YML016C, strain PPZ1, active compounds read low",1.01
same,normalized growth,"S. cerevisiae deletion strains, locus YML032C, strain rad52, active compounds read low",0.914
same,normalized growth,"S. cerevisiae deletion strains, locus YML120C, strain ndi1, active compounds read low",1.01
same,normalized growth,"S. cerevisiae deletion strains, locus YML124C, strain tub3, active compounds read low",1.01
same,normalized growth,"S. cerevisiae deletion strains, locus YMR058W, strain fet3, active compounds read low",0.974
same,normalized growth,"S. cerevisiae deletion strains, locus YMR078C, strain ctf18, active compounds read low",1
same,normalized growth,"S. cerevisiae deletion strains, locus YMR125W, strain sto1, active compounds read low",1.09
same,normalized growth,"S. cerevisiae deletion strains, locus YMR129W, active compounds read low",1.02
same,normalized growth,"S. cerevisiae deletion strains, locus YMR205C, strain PFK2, active compounds read low",0.943
same,normalized growth,"S. cerevisiae deletion strains, locus YMR223W, strain ubp8, active compounds read low",0.942
same,normalized growth,"S. cerevisiae deletion strains, locus YMR231W, strain pep5, active compounds read low",1.03
same,normalized growth,"S. cerevisiae deletion strains, locus YMR307W, strain GAS1, active compounds read low",0.569 (active)
same,normalized growth,"S. cerevisiae deletion strains, locus YNL067W, strain RPL9B, active compounds read low",0.933
same,normalized growth,"S. cerevisiae deletion strains, locus YNL071W, strain lat1, active compounds read low",0.913 (active)
same,normalized growth,"S. cerevisiae deletion strains, locus YNL153C, strain GIM3, active compounds read low",0.918
same,normalized growth,"S. cerevisiae deletion strains, locus YNL183C, strain NPR1, active compounds read low",0.921
same,normalized growth,"S. cerevisiae deletion strains, locus YNL209W, strain ssb2, active compounds read low",0.981
same,normalized growth,"S. cerevisiae deletion strains, locus YNL233W, strain BNI4, active compounds read low",0.896
same,normalized growth,"S. cerevisiae deletion strains, locus YNL248C, strain rpa49, active compounds read low",1.02
same,normalized growth,"S. cerevisiae deletion strains, locus YNL250W, strain rad50, active compounds read low",1
same,normalized growth,"S. cerevisiae deletion strains, locus YNL271C, strain bni1, active compounds read low",1
same,normalized growth,"S. cerevisiae deletion strains, locus YNL298W, strain CLA4, active compounds read low",0.914
same,normalized growth,"S. cerevisiae deletion strains, locus YNL307C, strain MCK1, active compounds read low",0.995
same,normalized growth,"S. cerevisiae deletion strains, locus YNL322C, strain KRE1 (second series), active compounds read low",1.03
same,normalized growth,"S. cerevisiae deletion strains, locus YNL322C, strain KRE1, active compounds read low",0.992
same,normalized growth,"S. cerevisiae deletion strains, locus YNR049C, strain mso1, active compounds read low",1.01
same,normalized growth,"S. cerevisiae deletion strains, locus YNR052C, strain pop2, active compounds read low",0.99
same,normalized growth,"S. cerevisiae deletion strains, locus YOL006C, strain TOP1, active compounds read low",0.73
same,normalized growth,"S. cerevisiae deletion strains, locus YOL012C, strain htz1",1.4
same,normalized growth,"S. cerevisiae deletion strains, locus YOL147C, strain pex11, active compounds read low",1.02
same,normalized growth,"S. cerevisiae deletion strains, locus YOR001W, strain rrp6, active compounds read low",0.997
same,normalized growth,"S. cerevisiae deletion strains, locus YOR061W, strain CKA2, active compounds read low",0.976
same,normalized growth,"S. cerevisiae deletion strains, locus YOR069W, strain VPS5, active compounds read low",1
same,normalized growth,"S. cerevisiae deletion strains, locus YOR070C, strain gyp1, active compounds read low",0.945
same,normalized growth,"S. cerevisiae deletion strains, locus YOR080W, strain dia2, active compounds read low",1.02
same,normalized growth,"S. cerevisiae deletion strains, locus YOR083W, strain WHI5, active compounds read low",0.948
same,normalized growth,"S. cerevisiae deletion strains, locus YOR106W, strain vam3, active compounds read low",0.951
same,normalized growth,"S. cerevisiae deletion strains, locus YOR136W, strain idh2, active compounds read low",1.01
same,normalized growth,"S. cerevisiae deletion strains, locus YOR144C, strain elg1, active compounds read low",1.01
same,normalized growth,"S. cerevisiae deletion strains, locus YOR184W, strain ser1, active compounds read low",0.812 (active)
same,normalized growth,"S. cerevisiae deletion strains, locus YOR231W, strain MKK1, active compounds read low",0.976
same,normalized growth,"S. cerevisiae deletion strains, locus YOR265W, strain rbl2, active compounds read low",0.999
same,normalized growth,"S. cerevisiae deletion strains, locus YOR270C, strain vph1, active compounds read low",0.728 (active)
same,normalized growth,"S. cerevisiae deletion strains, locus YOR290C, strain snf2, active compounds read low",0.961
same,normalized growth,"S. cerevisiae deletion strains, locus YOR316C, strain cot1, active compounds read low",1
same,normalized growth,"S. cerevisiae deletion strains, locus YPL051W, strain arl3, active compounds read low",0.919
same,normalized growth,"S. cerevisiae deletion strains, locus YPL055C, strain LGE1, active compounds read low",0.811
same,normalized growth,"S. cerevisiae deletion strains, locus YPL078C, strain atp4, active compounds read low",0.953
same,normalized growth,"S. cerevisiae deletion strains, locus YPL106C, strain sse1, active compounds read low",1.12
same,normalized growth,"S. cerevisiae deletion strains, locus YPL240C, strain hsp82, active compounds read low",1.01
same,normalized growth,"S. cerevisiae deletion strains, locus YPL256C, strain CLN2, active compounds read low",0.977
same,normalized growth,"S. cerevisiae deletion strains, locus YPR119W, strain clb2, active compounds read low",1
same,normalized growth,"S. cerevisiae deletion strains, locus YPR141C, strain kar3, active compounds read low",1.03
same,normalized growth,"S. cerevisiae deletion strains, locus YPR163C, strain tif3, active compounds read low",1.02
same,normalized growth,"S. cerevisiae deletion strains, locus YPR167C, strain met16, active compounds read low",1
same,normalized growth,"S. cerevisiae deletion strains, strain wtn01, active compounds read low",0.971
same,normalized growth,"S. cerevisiae strains, strain wild type, active compounds read low",0.948
